We go through 11 molecules from ChEMBL document CHEMBL1157539, “Thousands of chemical starting points for antimalarial lead identification” (Nature, 2010).

What all share (assay type): functional
Test [1] has as its system Plasmodium falciparum. Kind of test: GSK_TCMDC: Inhibition of Plasmodium falciparum 3D7 in whole red blood cells, using parasite LDH activity as an index of growth. Test compounds present at 2uM.
Test [2] deals with Plasmodium falciparum. The test is described as follows: GSK_TCMDC: Inhibition of Plasmodium falciparum Dd2 in whole red blood cells, using parasite LDH activity as an index of growth. Test compounds present at 2uM.
For the next test, the system named is HepG2. The test is described as follows: GSK_TCMDC: Percent inhibition of human HepG2 cell line. Test compounds present at 10uM.

For `COc1ccc(CCN(C)CCOc2ccc(NC(=O)c3cccc4cc5ccccc5nc34)cc2)cc1OC`, the Inhibition in the test on Plasmodium falciparum [1] was 100%; in the test with Plasmodium falciparum [2] it was 99%; in the test on HepG2 it was 37%.

`CN1CCN(c2ccnc3ccc(NC(=O)Nc4c(Cl)cccc4Cl)cc23)CC1`: the Inhibition in the test with Plasmodium falciparum [1] was found to be 96%; with Plasmodium falciparum [2], 12%; in the test on HepG2, 11%.

For the molecule `Cc1nc(O)c2c(ccc3ccc(CNc4ccc(C(=O)N[C@@H](CCC(=O)O)C(=O)O)c(F)c4)cc32)n1`, the Inhibition worked out at 96% in the test on Plasmodium falciparum [1], 96% in the test with Plasmodium falciparum [2] and 41% with HepG2.

As for `Fc1ccc2[nH]c(-c3cccc(-c4ccc(CNCCc5ccncc5)cc4)c3)nc2c1.O=C(O)C(F)(F)F`, the Inhibition in the test on Plasmodium falciparum [1] is reported as 99%; with Plasmodium falciparum [2] it was 100%; with HepG2, 44%.

As for `Cl.Cn1cc(Br)c(-c2cccc(Nc3ccnc4cc(-c5nccs5)ccc34)c2)n1`, the Inhibition is 91% in the test on Plasmodium falciparum [1], 32% with Plasmodium falciparum [2] and 37% in the test with HepG2.

For the molecule `COc1ccc(OCC(O)CN(Cc2ccccc2OC)C(=O)Nc2ccc(Br)cc2)cc1` (stereo not drawn), the Inhibition in the test on Plasmodium falciparum [1] is recorded as 97%; with Plasmodium falciparum [2], 2%; in the test on HepG2, 8%.

Regarding `Cc1ccc(C)c2c1[nH]c1ccc(C3=NCCN3)cc12.Cl`, the Inhibition in the test on Plasmodium falciparum [1] is reported as 100%; with Plasmodium falciparum [2] it was 0%; with HepG2 it was 29%.

On to `CC(C)C1c2ccc(O)cc2CC2C(=O)N(C3CCCCC3)C(=O)N21` (stereo not drawn), for which the Inhibition in the test with Plasmodium falciparum [1] is reported as 95%; in the test with Plasmodium falciparum [2], 88%; in the test on HepG2, 2%.

Regarding `O=C(Cc1ccc(-n2cnnn2)cc1)N(Cc1cncn1Cc1cccc(C(F)(F)F)c1)CC1CC1`, the Inhibition with Plasmodium falciparum [1] came out at 86%; in the test with Plasmodium falciparum [2] it was 0%; in the test with HepG2 it was 0%.

Consider `N#Cc1cccc(-c2cnc(N)c(-c3nc4cc(S(N)(=O)=O)ccc4[nH]3)c2)c1`, for which the Inhibition was determined as 100% with Plasmodium falciparum [1], 99% with Plasmodium falciparum [2] and 16% with HepG2.

On to `O=C(Nc1ccc(-c2nc3ccccc3[nH]2)cc1)c1ccc([N+](=O)[O-])s1`, for which the Inhibition in the test on Plasmodium falciparum [1] turned out to be 100%; in the test on Plasmodium falciparum [2], 77%; in the test with HepG2, 83%.

One may read the Inhibition as how much of the control response was suppressed.
